Measurements taken from the supplement of paper PMC6555819.

Experiments:
Experiment in all cases: PBM binding z-score (relative to random genomic background probes); higher = stronger binding; sequences stand for … in GC…GCGATTGACAGCGTAGAATGAAGG
[1] = tested on: FXR:RXRa (NR concentration 270 nM, RXRa partner concentration 90 nM)
How it was run: (§1)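 Custom Agilent 4×180K protein-binding microarrays carried double-stranded probes, each with a 34-nt variable region. These regions held direct-repeat seeds, single-nucleotide variants, half-site ablations and random human genomic background sequences. Ligand-free nuclear receptor dimers were incubated on the arrays for 1 h, antibodies against each partner (one per run) detected binding, and scanned fluorescence was regression-normalized. Binding z-scores take the random background probes as reference.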

[2] = tested on: LXRa:RXRa (NR concentration 270 nM, RXRa partner concentration 90 nM)
How it was run: as §1

[3] = tested on: LXRa homodimer (NR concentration 270 nM)
How it was run: as §1

[4] = tested on: LXRb:RXRa (NR concentration 270 nM, RXRa partner concentration 90 nM)
How it was run: as §1

[5] = tested on: LXRb homodimer (NR concentration 270 nM)
How it was run: as §1

[6] = tested on: PPARa:RXRa (NR concentration 270 nM, RXRa partner concentration 90 nM)
How it was run: as §1

[7] = tested on: PPARg:RXRa (NR concentration 180 nM, RXRa partner concentration 90 nM)
How it was run: as §1

[8] = tested on: PPARg:RXRa 270nM:90nM, anti-RXR (NR concentration 270 nM, RXRa partner concentration 90 nM)
How it was run: as §1

[9] = tested on: PPARg:RXRa 30nM:10nM, anti-RXR (NR concentration 30 nM, RXRa partner concentration 10 nM)
How it was run: as §1

[10] = tested on: PPARg:RXRa 90nM:30nM, anti-RXR (NR concentration 90 nM, RXRa partner concentration 30 nM)
How it was run: as §1

| Sequence | PBM binding z-score [1] | PBM binding z-score [2] | PBM binding z-score [3] | PBM binding z-score [4] | PBM binding z-score [5] | PBM binding z-score [6] | PBM binding z-score [7] | PBM binding z-score [8] | PBM binding z-score [9] | PBM binding z-score [10] |
| --- | --- | --- | --- | --- | --- | --- | --- | --- | --- | --- |
| CCTACTGGGCCAAAAAGGTCATCGATGCCGATAA | 3.69 | 4.2 | 2.69 | 4.33 | 0.178 | 4.93 | 4.32 | 4.61 | 2.07 | 4.04 |
| CCTATTAGTTGACCATAAGGGTAACCGAAGCTCG | 0.709 | 0.386 | 0.682 | 0.604 | 0.958 | 0.678 | 0.317 | 0.671 | 0.348 | 0.358 |
| CCCAGTTGGTCAGGAGGTCACACACCGGATATGA | 3.51 | 3.58 | 1.99 | 3.58 | 0.535 | 4.21 | 3.56 | 3.79 | 1.07 | 3 |
| CAAACTAGGTCAAGGTCAAAGTTGGTTTGTGCCA | 7 | 5.55 | 4.19 | 4.77 | 1.48 | 6.04 | 9.87 | 7.82 | 6.98 | 8.52 |
| AGGCAAAGTTCAGGACGAGGTAACGTAAAGCACG | 4.22 | 3.64 | 1.15 | 1.9 | 0.202 | 3.37 | 3.33 | 4.04 | 1.44 | 3.05 |
| CAAACTAGGTCACGAAAGGTCGAAGTCGAATGAC | 5.94 | 6.62 | 2.69 | 5.17 | 0.867 | 6.03 | 9.65 | 7.81 | 5.91 | 8.11 |
| TCTGCTAGGTCAGTTCGTCAGCTAACGAGCTGCC | 0.654 | 0.387 | -0.691 | 0.0408 | 0.21 | 0.896 | 0.0243 | 1.38 | 1.37 | 1.51 |
| CCTACTGGGCCAAGGTCATTGGTCAGTCAAAGCA | 3.51 | 2.93 | 1.17 | 2.84 | -0.423 | 4.01 | 4.31 | 4.6 | 1.68 | 3.55 |
| TCTCGCAGGCCAGAGGGTCACTCAAGAGGTACGG | 1.04 | 1.1 | -0.517 | 1.02 | -1.09 | 2.32 | 0.92 | 1.95 | 2.05 | 1.91 |
| CCTCGGAGGACAGAAGGTCTGAGCTGTCCGCTTT | -0.434 | -0.47 | -0.775 | -1.15 | -1.31 | -0.68 | -0.853 | -0.655 | -1.15 | -1.14 |
| CCTCCTGGGCCATTCAGAGGTCATTGATCATATG | 2.62 | 4.24 | 6.14 | 3.46 | -0.028 | 3.23 | 0.59 | 1.78 | 0.334 | 0.958 |
| TCAAGTAGGTTAGTCGGGGCATTCAGCCAACATA | 0.926 | 0.645 | 0.0892 | 1.03 | 0.134 | 1.68 | 1.07 | 2.48 | 3.63 | 3.14 |
| TCTATTTGGTCACGGAGGTCACACACGACGGGTA | 3.93 | 3.92 | 3.39 | 3.88 | 2.63 | 4.23 | 4.04 | 4.8 | 4.57 | 4.77 |
| ATTACAGGGTCATCGTAGGCCAGAGTACGCACAG | 7.11 | 6.64 | 1.78 | 4.65 | 2.02 | 6.2 | 7.1 | 6.16 | 2.72 | 5.18 |
| CGAACTAGGTCATCCACGACAGTGAATACATTGA | 4.92 | 2.48 | 0.634 | 2.23 | 0.18 | 4.92 | 8.03 | 6.61 | 4.01 | 5.93 |
| TTACCAAGGTGAAGGTCATTGATCCCTCTGTAGA | 4.39 | 4.39 | 2.26 | 3.7 | -0.235 | 4.36 | 5.26 | 5.49 | 3.52 | 5.38 |
| CCTATTAGTTGACAATAAGGGCAACCGAAGCTCG | 0.365 | 0.482 | 0.182 | 0.544 | 0.647 | 0.418 | 0.511 | 0.218 | 0.0655 | 0.0255 |
| GCTAGCAGGCCATTTGGGTCAATCAATGACGGGC | 0.192 | 0.264 | -0.476 | 0.271 | -0.737 | 1.4 | 0.636 | 0.364 | -1.07 | -0.156 |
| TTACAAAGGTGAAGGTCGTTGATCCCTCTGTAGA | 3.61 | 2.92 | 0.147 | 2.33 | -0.453 | 3.81 | 3.92 | 4.48 | 2.28 | 4.11 |
| GCTCGGACGACAAGGTCAGAGCTTTGTCCGTAGA | 1.39 | 1.19 | -0.78 | 0.912 | -1.26 | 2 | 0.028 | 0.343 | -0.807 | -0.125 |
| ACTAGCAGGCCAAGGGTCACTCAAGATTAGTCCG | 2.48 | 2.76 | 0.0687 | 2.81 | -0.402 | 4.43 | 7.75 | 7.53 | 7.41 | 8.63 |
| TAGCCTATGTCATGGGCCAGTATACCACGCGAAC | -0.15 | -0.356 | -0.253 | -0.589 | -0.827 | -0.267 | 0.56 | -0.0658 | -0.369 | -0.213 |
| TAGCCTAGGTCATGGGCCAGTCTACCACGCGAAC | 4.36 | 3.2 | 0.0919 | 2.04 | -0.312 | 4 | 3.34 | 3.49 | 0.699 | 2.48 |
| CTGCCTAGGTCAGGGCCAGTATAGGAGGAACGTT | 1.28 | 1.01 | -0.475 | 0.634 | -1.25 | 1.88 | 0.668 | 0.916 | -0.35 | 0.272 |
